Measurements taken from PubChem BioAssay AID504832 (National Center for Advancing Translational Sciences (NCATS), 2011).
Out of some 310,000 compounds screened, about 18,000 (5.8%) were called active. About 22% were inconclusive and are not listed. Calls follow the shape of the dose curve; as a rule, active = well fitted inhibition curve with a large enough effect; inconclusive = small, poorly fitted or top-dose-only effect, or another doubt; inactive = no such curve, though single readings can be large or run the other way. The entries come from a sample that favours actives as a whole. Where a call stands in place of a potency, no number is given.

experiment: Primary qHTS for delayed death inhibitors of the malarial parasite plastid, 48 hour incubation; settings: P. falciparum luciferase growth in erythrocytes; series mostly up to 28.7 µM
How it was run: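 Erythrocytes infected with P. falciparum carrying an integrated firefly luciferase reporter (2% hematocrit, 0.1% parasitemia final) were exposed to compounds in RPMI 1640 with 0.5% Albumax at 37 C, 5% CO2. Growth inhibition was scored as reduced luminescence.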
Potency is read from the fitted curve at half-maximal effect.

SMILES	Potency
COc1ccc(-c2cc(C(=O)NC(Cc3c[nH]c4ccccc34)C(=O)O)c(C)o2)cc1OC (stereo not drawn)	inactive
Cc1sc2nc(CSCC(=O)NC3CCCCC3)[nH]c(=O)c2c1C	inactive
Cc1c(C(=O)NC2CCCCC2)oc2ccccc12	inactive
CC(C)(C)c1ccc(CN2C(=O)CN=C(c3ccccc3)c3ccccc32)cc1	2.08 µM (active)
COc1cc(C(CCN2CCN(c3ccccc3)CC2)c2c(OC)cc(OC)c3ccc(=O)oc23)cc(OC)c1OC (stereo not drawn)	13.1 µM (active)
Cc1cccn2c(=O)nc(SCC(=O)NCc3ccccc3Cl)nc12	inactive
Cc1ccc(N(C(=O)Cc2cccs2)C(C(=O)NCC2CCCO2)c2ccncc2)cc1 (stereo not drawn)	inactive
COC/C=C/C1=CC2=CC(=O)C(C)(OC(=O)CCC(=O)OC)C(=O)C2=CO1 (stereo not drawn)	inactive
CCN(C(=O)COC(=O)c1sccc1C)c1c(N)n(Cc2ccccc2)c(=O)[nH]c1=O	inactive
Cc1ccc2nc(SCC(=O)N3CCN(c4ccccc4)CC3)nc(=O)n2c1	inactive
CC1CC(C)CN(S(=O)(=O)c2cccc3nonc23)C1 (stereo not drawn)	inactive
CCOCCCNc1c(CC)c(C)c(C#N)c2nc3ccccc3n12	3.29 µM (active)
CCCCC(=O)Nc1ccc2c(c1)OCCO2	inactive
COc1ccc(S(=O)(=O)N2CCN(C(=O)N(C)C)C2C)cc1 (stereo not drawn)	inactive
CCc1noc(C)c1C(=O)N1CCN(S(=O)(=O)c2cccc(C(F)(F)F)c2)CC1	inactive
O=C(CN1C(=O)C2C3CCC(C3)C2C1=O)Oc1ccc2ccccc2c1 (stereo not drawn)	inactive
CCC(c1nnnn1C1CCCC1)N(Cc1cccs1)Cc1cc2cccc(C)c2[nH]c1=O (stereo not drawn)	10.4 µM (active)
COc1cccc(/C(C)=N/Nc2ncc(Cl)cc2Cl)c1	inactive
O=C(COc1ccccc1Cl)N1CCCCCCC1	inactive
Cc1ccc(CSc2nsc(C)c2C#N)cc1	inactive
Cc1cccc(C(=O)NCCCN(C)CCCNC(=O)c2cccc(C)c2)c1	inactive
Cc1ccc(CN2C(=O)CCC2C(=O)NCCCN2CCCCC2C)cc1 (stereo not drawn)	inactive
COc1ccccc1C(=O)COC(=O)CNS(=O)(=O)c1ccc(NC(C)=O)cc1	inactive

SMILES	Potency
COc1ccc(C2(O)C(=O)Nc3ccccc32)cc1 (stereo not drawn)	inactive
Cc1ccccc1NC(=O)COc1cccc2c1CCNC2=O	inactive
CCOC(=O)c1[nH]cnc1C(=O)Nc1ccccc1C	inactive
C=CCN1C=C2C(=O)C(C)(OC(=O)CCc3ccccc3)C(=O)C=C2C=C1c1ccc(C#N)cc1 (stereo not drawn)	11.7 µM (active)
NC(=O)COc1ccccc1C(=O)NC12CC3CC(CC(C3)C1)C2	inactive
CCc1nc2nc(C)c(NS(=O)(=O)c3ccc4c(c3)CCCC4)c(=O)n2[nH]1	inactive
COCC(=O)N1CCc2ccc(NC(=O)c3ccccc3Cl)cc2C1	inactive
COC(=O)c1cn(C(=O)c2ccc(Cl)cc2)c2ccccc12	inactive
O=C(O)c1ccccc1-c1ccccc1C(=O)Nc1ccccc1Br	inactive
COc1cccc(C(=O)OCC(=O)c2[nH]c(C)c(C(C)=O)c2C)c1	inactive
c1ccc(-c2cnc(CN3CCN(c4ccccc4)CC3)o2)cc1	inactive
CCOC(=O)c1c(NC(=O)C2(C)Cc3ccccc3C(=O)O2)sc2c1CCCC2 (stereo not drawn)	inactive
Nc1nc(-c2ccccc2)cc(-c2ccccc2)n1	inactive
CCN(c1ccccc1)S(=O)(=O)c1ccc(OCC(=O)N2CCCC2)cc1	9.28 µM (active)
CCOc1cc(NC(=O)Nc2ccccc2)c(OCC)cc1NC(=O)CC	inactive
CCOC(=O)c1ccc(NC(=O)CSc2ncccn2)cc1	inactive
O=C(Nc1cccnc1)c1cccc(S(=O)(=O)N2CCCC2)c1	inactive
CC(C)(C)NC(=O)NC(=O)COC(=O)C1c2ccccc2Oc2ccccc21	inactive
Cc1cc(NCc2ccco2)n2c(nc3ccccc32)c1C#N	4.15 µM (active)
COCCNC(=O)c1ccc2c(c1)ncn2-c1ccc(C)c(Cl)c1	inactive
CCOC(=O)c1ccc(NC(=O)c2cccnc2)cc1	inactive
O=C(Nc1ccc(C2CC2(Cl)Cl)cc1)c1cccc([N+](=O)[O-])c1 (stereo not drawn)	inactive
O=[N+]([O-])c1ccc(N=Cc2c(O)ccc3ccccc23)cc1	inactive

SMILES	Potency
Cn1nc(C(C)(C)C)c([N+](=O)[O-])c1C(N)=O	inactive
COc1cc(/C=C2\SC(=S)N(Nc3ncc(C(F)(F)F)cc3Cl)C2=O)cc(OC)c1OC	inactive
Cc1ccc(NC(=O)CC(=O)Nc2ccc(C)cc2)cc1	inactive
CCCCCn1c(=O)c(C(=O)Nc2c(C)n(C)n(-c3ccccc3)c2=O)c(O)c2ccccc21	inactive
Cc1ccc(S(=O)(=O)N2CCOCC2)cc1NC(=O)COC(=O)c1cnccn1	inactive
Cc1ccc(NC(=O)CCCNC(=O)c2ccc(Cl)cc2)cc1S(=O)(=O)N1CCOCC1	inactive
CN(C)P(=S)(Nc1ccccc1)C(Cl)(Cl)Cl (stereo not drawn)	11.7 µM (active)
O=C(CN1CCCCCC1)N1c2ccccc2Sc2ccc(C(F)(F)F)cc21	13.1 µM (active)
Cc1cc2nc(-c3ccc(NC(=O)c4cccnc4)cc3)oc2cc1C	inactive
COc1cccc(/C=N/Nc2cc(C)nc(-c3ccccc3O)n2)c1O	3.7 µM (active)
O=C(CCNC(=O)c1ccccc1)Nc1nc2ccccc2s1	inactive
CCOC(=O)c1c(NC(=O)C2CCN(S(=O)(=O)c3ccc(Cl)cc3)CC2)sc2c1CCCC2	8.28 µM (active)
CS(=O)(=O)N(CC(=O)Nc1ccc(F)cc1)C1CCCCC1	inactive
CCCOc1ccc(/C=N/NC(=O)C2CC2)c(OCCC)c1	11.7 µM (active)
COCCOC(=O)C1=C(C)NC(=O)NC1c1cc2c(cc1Br)OCO2 (stereo not drawn)	inactive
COc1ccc2nc(C)cc(Nc3cccc(C(=O)O)c3)c2c1	inactive
CCc1ccc(NC(=O)CCNS(=O)(=O)c2cccs2)cc1	inactive
CN(C)c1nc(Nc2ccc(Cl)c(Cl)c2)nc(N(C)C)n1	inactive
Cc1ccc(N(C(=O)c2snc(C(N)=O)c2N)C(C(=O)NCC2CCCO2)c2c[nH]c3ccccc23)cc1 (stereo not drawn)	7.38 µM (active)
Cc1ccc(S(=O)(=O)N2CCOCC2)cc1C(=O)NC(=S)N(Cc1ccccc1)C(C)C	inactive
O=C1c2cccc(OCC(=O)N3N=C(c4cccs4)CC3c3ccc(F)cc3)c2CCN1Cc1ccccc1 (stereo not drawn)	7.38 µM (active)
CCOC(=O)c1c(NC(=O)CSc2nnc(C)c(=O)[nH]2)sc2c1CCC2	inactive
